# Assay results from PubChem BioAssay (EPA / NIEHS).
# Results filed as inconclusive are left out. Activity calls are given as the source filed them. Rule for the calls, unless noted: active = hit-call score of the fitted dose curve at least 0.9, where 1 is the maximum; inactive = score below 0.9.
# Columns and labels:
# [1] = CCTE_Shafer_MEA_dev_firing_rate_mean: CCTE's Neural Network Formation Assay for Mean Firing Rate, Shafer Lab (AID 2284031);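 for AC50: curve fitted for loss of firing so AC50 reflects decreased mean firing rate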
# Summary of the method: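 Rat primary cortical neurons were seeded on multielectrode arrays and treated from plating through day 12, with redosing at each feed. Spontaneous spiking was recorded four times; mean firing rate AUC was fitted downward against DMSO.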
# [2] = CCTE_Shafer_MEA_dev_per_burst_spike_percent: CCTE's Neural Network Formation Assay for Percent of Spikes in a Burst, Shafer Lab (AID 2284032);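 for AC50: fitted as a decrease in burst spike percentage below DMSO baseline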
# Summary of the method: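 Rat primary cortical neurons on 16-electrode MEA wells, dosed from plating day 0 for 12 days with renewal on DIV 5 and 9; spikes-in-bursts percentage averaged over bursting electrodes, collapsed as AUC across days 5, 7, 9, 12; loss direction versus DMSO.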
# [3] = CCTE_Shafer_MEA_dev_active_electrodes_number: CCTE's Neural Network Formation Assay for Number of Active Electrodes, Shafer Lab (AID 2284040; active = hit-call score of the fitted dose curve at least 0.9, where 1 is the maximum;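 for AC50: potency for loss of active electrodes versus DMSO so lower counts are hits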)
# Summary of the method: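 Primary rat cortical neurons on 16-electrode MEA wells, exposed from day 0 through day 12 with compound renewed at DIV 5 and 9 feeds. Active electrodes (mean firing ≥5 spikes/min) counted at DIV 5, 7, 9, 12; trapezoidal AUC across days, loss-of-signal versus DMSO.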
# [4] = CCTE_Shafer_MEA_dev_burst_rate: CCTE's Neural Network Formation Assay for Burst Rate, Shafer Lab (AID 2284042);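 for AC50: potency for loss of burst rate below DMSO control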
# Summary of the method: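 Developmental network assay measuring how 12-day exposure of rat cortical neuron cultures alters bursting on extracellular MEA recordings. Values are AUC of well-mean burst rate across four recording days, relative to DMSO vehicle.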
# [5] = CCTE_Shafer_MEA_dev_bursting_electrodes_number: CCTE's Neural Network Formation Assay for Number of Bursting Electrodes, Shafer Lab (AID 2284043; active = hit-call score of the fitted dose curve at least 0.9, where 1 is the maximum;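 for AC50: potency is for loss of bursting electrodes relative to DMSO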)
# Summary of the method: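 Read-out is the per-well number of electrodes bursting at least once every 2 minutes, recorded on days 5, 7, 9 and 12 and collapsed by trapezoidal area under the curve. Cultures were primary rat cortical neurons on MEA plates, treated continuously from plating.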
# [6] = CCTE_Shafer_MEA_dev_per_burst_interspike_interval: CCTE's Neural Network Formation Assay for Burst Interspike Interval, Shafer Lab (AID 2284044);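 note: mean spike spacing inside bursts as AUC over recordings on days 5 7 9 12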;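 for AC50: potency for a decrease of within-burst interspike interval below DMSO level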
# Summary of the method: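 Spontaneous activity of maturing rat cortical networks is recorded on DIV 5, 7, 9 and 12 under chronic compound exposure beginning at plating. Endpoint: burst interspike interval well-mean, collapsed into trapezoidal AUC and fitted in the negative direction relative to DMSO.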
# [7] = CCTE_Shafer_MEA_dev_burst_duration_mean: CCTE's Neural Network Formation Assay for Mean Burst Duration, Shafer Lab (AID 2284045);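 for AC50: curve fitted for loss meaning shorter burst duration than DMSO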
# Summary of the method: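 Read-out: average first-to-last-spike interval within single-electrode bursts, averaged over bursting electrodes per well, then summarised as area under the curve across days 5, 7, 9 and 12. Developing rat cortical networks were exposed from day 0.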
# [8] = biological target: Estrogen receptor (Homo sapiens) (UniProt P03372); experiment: CCTE_Deisenroth_AIME_384WELL_LUC_Inactive: CCTE's 384-well Estrogen Receptor Transactivation Assay without AIME metabolic competence (ERTA luciferase; metabolism negative), Deisenroth Lab (AID 2284038; active = hit-call score of the fitted dose curve at least 0.9, where 1 is the maximum;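 note: VM7Luc4E2 breast cells given medium preincubated 2 h with S9-free microspheres; hits raise estrogen receptor luciferase signal so potencies reflect agonists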)
# Summary of the method: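 Metabolism-negative mode: chemicals (10-point, 0.002–200 uM) held 2 h with alginate-water microspheres, then conditioned medium applied to VM7Luc4E2 cells for 24 h. Luciferase induction referenced to 17beta-estradiol.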
# [9] = biological target: Estrogen receptor (Homo sapiens) (UniProt P03372); experiment: CCTE_Deisenroth_AIME_384WELL_LUC_Shift: CCTE's 384-well Estrogen Receptor Transactivation Assay with AIME metabolic competence data shift (ERTA luciferase; difference in metabolism positive and negative), Deisenroth Lab (AID 2284041);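 note: shift is response with S9 minus without S9 so positive means metabolism raised ER signal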
# Summary of the method: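 Test chemicals (0.002–200 uM, 10-point) were pre-incubated 2 h with alginate microspheres containing phenobarbital/beta-naphthoflavone-induced male Sprague Dawley rat liver S9 or water, then medium was transferred to VM7Luc4E2 cells for 24 h luciferase readout; shift = S9-positive minus S9-negative normalized response.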
# [10] = CCTE_Deisenroth_AIME_384WELL_CTox_Inactive: Cytotoxicity Assessment (CTOX) in CCTE's 384-well Estrogen Receptor Transactivation Assay without AIME metabolic competence (metabolism negative), Deisenroth Lab (AID 2284039; active = hit-call score of the fitted dose curve at least 0.9, where 1 is the maximum;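 note: cell viability via live-cell protease substrate cleaved to fluorescent probe; cells exposed 24 h to medium preincubated 2 h with alginate-water beads without S9; loss of fluorescence signal means loss of viability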)
# Summary of the method: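 Fluorescence from a live-cell protease substrate, read after 24 h in VM7Luc4E2 cells, indicated viability. Test medium came from a 2 h AIME step without hepatic S9 (alginate-water microspheres); concentrations spanned 0.002 - 200 uM, single technical replicate per run.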
# Sequence of Estrogen receptor (Homo sapiens) (P03372 whole entry, looked up): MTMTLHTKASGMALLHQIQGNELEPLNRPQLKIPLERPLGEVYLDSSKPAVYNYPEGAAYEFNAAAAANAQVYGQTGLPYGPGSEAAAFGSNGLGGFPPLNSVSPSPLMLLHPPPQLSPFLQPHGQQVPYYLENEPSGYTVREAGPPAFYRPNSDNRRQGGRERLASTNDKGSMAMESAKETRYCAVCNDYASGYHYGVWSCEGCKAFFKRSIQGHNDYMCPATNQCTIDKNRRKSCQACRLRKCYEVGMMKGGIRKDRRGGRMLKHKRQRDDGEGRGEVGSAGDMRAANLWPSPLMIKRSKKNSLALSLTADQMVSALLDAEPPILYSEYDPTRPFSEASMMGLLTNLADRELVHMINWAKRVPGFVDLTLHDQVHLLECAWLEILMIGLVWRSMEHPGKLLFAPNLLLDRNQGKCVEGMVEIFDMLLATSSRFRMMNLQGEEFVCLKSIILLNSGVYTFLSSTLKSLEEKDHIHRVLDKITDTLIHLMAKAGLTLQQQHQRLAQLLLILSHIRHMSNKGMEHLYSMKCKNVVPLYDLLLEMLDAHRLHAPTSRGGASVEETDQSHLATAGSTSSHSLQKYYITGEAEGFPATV
smiles,measurement,setting,value
O=S(=O)(F)C(F)(F)C(F)(F)C(F)(F)C(F)(F)F,outcome,[1],inactive
same,outcome,[2],inactive
same,outcome,[3],inactive
same,outcome,[4],inactive
same,outcome,[5],inactive
same,outcome,[6],inactive
same,outcome,[7],inactive
CC(F)(F)CC(F)(F)F,outcome,[1],inactive
same,outcome,[2],inactive
same,outcome,[4],inactive
same,outcome,[6],inactive
same,outcome,[7],inactive
CCOCn1c(-c2ccc(Cl)cc2)c(C#N)c(Br)c1C(F)(F)F,AC50,[1],3.01 µM (active)
same,AC50,[2],6.04 µM (active)
same,AC50,[3],4.74 µM (active)
same,AC50,[4],4.86 µM (active)
same,AC50,[5],4.44 µM (active)
same,AC50,[6],1.61 µM (active)
same,AC50,[7],2.71 µM (active)
Cc1cc(Cl)ccc1OC(C)C(=O)O (stereo not drawn),outcome,[8],inactive
same,outcome,[9],inactive
OC(Cc1ccccc1Cl)(Cn1[nH]cnc1=S)C1(Cl)CC1 (stereo not drawn),AC50,[1],20.8 µM (active)
same,AC50,[2],50 µM (active)
same,AC50,[3],37.1 µM (active)
same,AC50,[4],29.4 µM (active)
same,AC50,[5],29.9 µM (active)
same,AC50,[6],11.2 µM (active)
same,outcome,[7],inactive
CNC(=O)O/N=C/C(C)(C)S(C)(=O)=O,outcome,[8],inactive
same,outcome,[10],inactive
same,outcome,[9],inactive
CCC[CH2][Sn]([Cl])([Cl])[CH2]CCC,AC50,[10],9.65 µM (active)
same,outcome,[9],inactive
CC(=Cc1ccccc1)[N+](=O)[O-],outcome,[9],inactive
CS(=O)(=O)c1ccc(C(=O)C2C(=O)CCCC2=O)c(Cl)c1COCC(F)(F)F,outcome,[1],inactive
same,outcome,[2],inactive
same,outcome,[4],inactive
same,outcome,[6],inactive
same,outcome,[7],inactive
CCCCCCCCCCCCc1cccc(S(=O)(=O)O)c1,outcome,[10],inactive
CN(C)C(=S)S,outcome,[10],inactive
Oc1cc(Cl)c(Cl)cc1Cl,outcome,[10],inactive
CC(C)[C@@H](Nc1ccc(C(F)(F)F)cc1Cl)C(=O)OC(C#N)c1cccc(Oc2ccccc2)c1 (stereo partly drawn),outcome,[1],inactive
same,outcome,[2],inactive
same,AC50,[3],14.5 µM (active)
same,outcome,[4],inactive
same,AC50,[5],14.5 µM (active)
same,outcome,[6],inactive
same,outcome,[7],inactive
Clc1cccc(Cl)c1,outcome,[10],inactive
N#Cc1cccnc1,outcome,[8],inactive
same,outcome,[9],inactive
O=S1(=O)OC(c2cc(Br)c(O)c(Br)c2)(c2cc(Br)c(O)c(Br)c2)c2ccccc21,outcome,[10],inactive
same,outcome,[9],inactive
Cc1cc(C(F)(C(F)(F)F)C(F)(F)F)ccc1NC(=O)c1cccc(I)c1C(=O)NC(C)(C)CS(C)(=O)=O,outcome,[1],inactive
same,AC50,[2],5.5 µM (active)
same,AC50,[3],11.3 µM (active)
same,outcome,[4],inactive
same,AC50,[5],11.3 µM (active)
same,outcome,[6],inactive
same,outcome,[7],inactive
CC1(C)[C@H](C(=O)O[C@H](C#N)c2cccc(Oc3ccccc3)c2)[C@@H]1/C=C(\Cl)C(F)(F)F,outcome,[1],inactive
same,AC50,[2],22.7 µM (active)
same,AC50,[3],12.9 µM (active)
same,outcome,[4],inactive
same,AC50,[5],12.9 µM (active)
same,outcome,[6],inactive
same,outcome,[7],inactive
